# PubChem BioAssay AID1053180 (Broad Institute, 2014)
# The whole screen tested about 9,600 compounds, of which about 20 (0.2%) were called active. Shown is part of a subset that was picked to be rich in actives. A number with no mark means an inactive call.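 How the source made its calls: active means highest normalized replicate activity of 15 or more, or at least half the replicates reach 15 or more; inactive means neither condition met.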
# Assay: activators of Pax4 gene expression, primary screen, RT-PCR, mouse alpha TC1 cells, single point (AID 1053180);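 further: Pax4 Ct normalized to GAPDH with activation seen as lower delta delta Ct; plate controls were plate neutral control wells for no effect and Pax4 plasmid positive control for full effect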
# Details: Pax4 mRNA qPCR, 6 days, at 10 µM, active compounds read high, 100% = Pax4 plasmid added at qPCR
row,Compound,activation
1,Cc1ccc(S(=O)(=O)Nc2cccc3c2O[C@@H](CN(C)C(=O)Nc2ccc(C(F)(F)F)cc2)[C@@H](C)CN([C@H](C)CO)C3=O)cc1,0.002%
2,COc1ccc2c3c(n(C)c2c1)[C@H](CO)N(CC1CC1)CC31CN(C(=O)c2ccc3c(c2)OCO3)C1,0.0045%
3,N#C[C@@H]1[C@H](c2ccccc2C2=CCCCC2)[C@H](CO)N1C(=O)CN1CCOCC1,0%
4,CN(C)C(=O)C[C@H]1C[C@@H]2c3cc(NC(=O)Nc4ccc(F)cc4)ccc3O[C@@H]2[C@@H](CO)O1,0.013%
5,O=C(C1CCOCC1)N1CC(=O)N2[C@H](CO)[C@@H](c3ccc(/C=C/c4ccccc4)cc3)[C@H]2C1,0.002%
6,C/C=C/c1ccc([C@@H]2[C@@H](CO)N3C(=O)CN(Cc4ccc(F)cc4)C[C@@H]23)cc1,0.0005%
7,C[C@@H]1CN([C@@H](C)CO)C(=O)c2c(c3ccccc3n2C)-c2ccccc2CO[C@H]1CN(C)C(=O)[C@H](Cc1ccccc1)N(C)C,0.0095%
8,O=C(C[C@@H]1CC[C@@H]2[C@H](COC[C@@H](O)CN2CCC(F)(F)F)O1)NCc1ccc2c(c1)OCO2,-0.005%
9,CC(C)[C@@H]1CCc2cnnn2COC[C@H](Cc2ccccc2)NC1=O,-0.0175%
10,CCCN(C)C[C@H]1OCCCC[C@@H](C)Oc2ccc(NC(=O)CCCN(C)C)cc2C(=O)N([C@H](C)CO)C[C@@H]1C,0.002%
11,O=C(C[C@H]1CC[C@@H]2[C@H](COC[C@H](O)CN2Cc2nccs2)O1)N1CCC(Cc2ccccc2)CC1,0.0115%
12,CCCC(=O)N1CC2(C1)CN(C(=O)c1ccc(F)cc1)[C@H](CO)c1[nH]c3cc(OC)ccc3c12,0.003%
13,CC(C)[C@H]1COCn2nncc2CC[C@H](C)C(=O)N1,0.0005%
14,COc1ccc2c3c([nH]c2c1)[C@@H](CO)NCC31CN(Cc2cc(F)ccc2F)C1,0.0025%
15,CNC[C@H]1Oc2cc(C#Cc3ccccc3OC)ccc2S(=O)(=O)N([C@@H](C)CO)C[C@@H]1C,0.371%
16,O=C(C[C@H]1C[C@H]2c3cc(NS(=O)(=O)c4ccccc4)ccc3O[C@H]2[C@H](CO)O1)N1CCOCC1,0.0015%
17,COc1ccc(S(=O)(=O)Nc2ccc3c(c2)CC(=O)N([C@H](C)CO)C[C@@H](C)[C@@H](CN(C)Cc2ccc(C(=O)Nc4ccccc4N)cc2)O3)cc1,0.03%
18,CO[C@H]1CC[C@@H]2CCOc3ccc(C#N)cc3C(=O)N(C)[C@H](C)C(=O)N(C)C[C@@H]1O2,0.001%
19,CO[C@@H](CN(C)C(=O)c1ccc2c(c1)OCO2)[C@@H](C)CN([C@H](C)CO)S(=O)(=O)c1ccc(Cl)cc1,0.019%
20,Cc1ccccc1S(=O)(=O)N1C[C@@H]2N[C@H](C1)C2c1ccc(/C=C/c2ccccc2)cc1 (stereo not given in full),0.183%

row,Compound,activation
1,COc1ccc2c3c([nH]c2c1)[C@H](CO)N(C(=O)Nc1ccc(F)cc1)CC31CN(S(=O)(=O)c2ccc(C)cc2)C1,0.006%
2,COc1ccccc1NC(=O)N1CC(=O)N2[C@H](CO)[C@@H](c3ccc(C#CC(C)C)cc3)[C@@H]2C1,0.007%
3,COc1ccc(S(=O)(=O)N2C[C@H](O)COC[C@@H]3O[C@@H](CC(=O)N[C@H]4CCN(Cc5ccccc5)C4)CC[C@H]32)cc1,-0.0135%
4,COCCNC(=O)C[C@H]1C[C@@H]2c3cc(NC(=O)CN(C)C)ccc3O[C@@H]2[C@@H](CO)O1,0.003%
5,COc1cccc(-c2cccc(-c3nc(C(=O)Nc4ccc(-c5ccccc5)cc4)cc4c3[C@@H](CCO)N(S(=O)C(C)(C)C)C4)c2)c1 (stereo not given in full),42.4% (active)
6,COc1ccccc1-c1ccc([C@H]2[C@@H](CO)N[C@@H]2CNC(=O)C2CC2)cc1,0.001%
7,O=C1Nc2ccccc2OCc2cn(nn2)CC[C@H]1Cc1ccc(-c2ccccc2)cc1,0.059%
8,O=C(C[C@@H]1C[C@@H]2c3cc(NS(=O)(=O)c4ccccc4)ccc3O[C@@H]2[C@H](CO)O1)NCC(F)(F)F,0.001%
9,COc1ccc(S(=O)(=O)Nc2ccc3c(c2)CC(=O)N([C@H](C)CO)C[C@H](C)[C@H](CN(C)Cc2ccc(C(=O)Nc4ccccc4N)cc2)O3)cc1,15.1% (active)
10,O=C(C[C@H]1CC[C@@H]2[C@H](COC[C@H](O)CN2Cc2ccc3c(c2)OCO3)O1)N1CCCCC1,0.002%
11,CCS(=O)(=O)N1Cc2cc(C(=O)NCCOC)nc(-c3cccc(-c4ccncc4)c3)c2[C@H]1CCO,0%
12,CN(C)C(=O)c1ccc(-c2ccc([C@H]3[C@H](C#N)N(C(=O)C4CC4)[C@H]3CO)cc2)cc1,0.0005%
13,CN1c2ccc(-c3ccccc3)cc2[C@@H]2[C@@H](CCN2C(=O)NC2CCCCC2)[C@H]1CO,0.001%
14,CO[C@@H]1CC[C@@H]2CCOc3c(C#N)cccc3C(=O)N(C)CCCC(=O)N(C)C[C@H]1O2,0%
15,O=C(Nc1ccc2c(c1)[C@@H]1C[C@@H](CC(=O)N3CCCCC3)O[C@H](CO)[C@@H]1O2)NC1CCCCC1,0.012%
16,CCC(=O)N1[C@H](CO)[C@@H]2c3ccccc3N(C(=O)Nc3ccc(Cl)cc3)C[C@@H]21,-0.0015%
17,COc1ccccc1S(=O)(=O)N(C)C[C@@H]1OCc2cn(nn2)CCCC(=O)N([C@H](C)CO)C[C@H]1C,0.001%
18,O=S(=O)(c1ccc(F)cc1)N1CCCCN2[C@H](CO)[C@H](c3ccc(-c4cncnc4)cc3)[C@H]2C1,0.001%
19,COCC(=O)N1[C@H](CO)[C@@H]2c3ccccc3N(C)C[C@@H]21,0.0025%
20,C/C=C/c1ccc([C@@H]2[C@H](CO)N(C(C)=O)[C@H]2CN(C(C)=O)C2CCCC2)cc1,0.004%
